The panel holds about 83,000 compounds, 20% with a hit somewhere; the sample as a whole holds those more often.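 Single-concentration screen, 48 h exposure, 96-well plates. Endpoint: percent growth. Below 10 = active.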 Activity calls are given as the source filed them.
Key:
Assay in all cases: NCI-60 one-dose screen, 48 h (100 = growth as untreated, 0 = no growth, -100 = all killed)
Details in all cases: 10 µM unless noted
[1] = test system: DU-145 prostate
[2] = test system: K-562 leukemia
[3] = test system: MALME-3M melanoma
[4] = test system: MDA-MB-231 breast
[5] = test system: RXF 393 renal
[6] = test system: SF-268 CNS
[7] = test system: SF-295 CNS
[8] = test system: SF-539 CNS
[9] = test system: UACC-257 melanoma
[10] = test system: M14 melanoma
[11] = test system: HCT-15 colon
[12] = test system: HT29 colon
[13] = test system: SNB-75 CNS
[14] = test system: SNB-19 CNS
[15] = test system: U251 CNS
[16] = test system: PC-3 prostate
[17] = test system: SK-MEL-5 melanoma
[18] = test system: UACC-62 melanoma
[19] = test system: LOX IMVI melanoma
[20] = test system: SK-MEL-28 melanoma

Measured: growth

Cc1ccc2nc(C)c(-c3nnc(SCc4ccc(C#N)cc4)o3)n2c1
inactive: [1] 112% | [2] 38% | [3] 101% | [4] 74.2% | [5] 89.5% | [6] 96.6% | [7] 92.9% | [8] 88.3% | [9] 119% | [10] 102% | [11] 79.6% | [12] 115% | [13] 77.7% | [14] 90.7% | [15] 95.3% | [16] 109% | [17] 92.9% | [18] 74.4% | [19] 93.2% | [20] 100%

c1ccc2c(c1)nc(CN1CCOCC1)n1cc(N3CCCC3)nc21
inactive: [1] 106% | [2] 67.8% | [3] 96.9% | [4] 104% | [5] 95% | [6] 110% | [7] 112% | [8] 91.5% | [9] 99.1% | [10] 107% | [11] 97.3% | [12] 111% | [13] 89.7% | [14] 102% | [15] 102% | [16] 82.1% | [17] 98% | [18] 100% | [19] 102% | [20] 118%

COc1ccc(/C=C/c2c(C(=O)/C=C/c3ccc(F)cc3)c(C)nc3ccccc23)cc1
inactive: [1] 35.8% | [2] 10.3% | [3] 83.6% | [4] 54.8% | [5] 55.5% | [6] 69.3% | [7] 62.4% | [8] 81.5% | [9] 66.6% | [10] 65% | [11] 10.8% | [12] 23.6% | [13] 52.1% | [14] 60.9% | [15] 49.6% | [16] 41.7% | [17] 63.4% | [18] 46.8% | [19] 19.7% | [20] 55.3%

Cn1c(I)c(C#C[Si](C)(C)C)c(=O)n(C(=O)c2ccccc2)c1=O
active: [1] 0.184% | [2] -95.2% | [3] -10.3% | [5] -81.5% | [6] -18% | [9] -20.8% | [10] -54.7% | [11] 6.55% | [12] 1.95% | [16] -56.8% | [19] -90.4% | [20] -65.6%
inactive: [4] 64.2% | [7] 87.9% | [8] 69.4% | [13] 52.2% | [14] 95.8% | [15] 24.8% | [17] 55.1% | [18] 69.9%

CCCCCCCCCCCCCCCCCC1=NCCN1CCOC1=C(Cl)C(=O)c2ccccc2C1=O
inactive: [1] 109% | [2] 21.7% | [3] 67.1% | [4] 55.9% | [5] 102% | [6] 91.2% | [7] 108% | [8] 104% | [9] 72.3% | [10] 83.1% | [11] 55.4% | [12] 65% | [13] 87.4% | [14] 81.4% | [15] 66.4% | [16] 55.3% | [17] 103% | [18] 40.6% | [19] 66.6% | [20] 92.1%

CC/C=C1/C(=O)C=C[C@@H]1C/C=C\CCCC(=O)O
inactive: [1] 98.3% | [2] 25.1% | [3] 101% | [4] 79.4% | [5] 110% | [6] 92.4% | [7] 101% | [8] 101% | [9] 73.9% | [10] 77.5% | [11] 72.8% | [12] 78.9% | [13] 105% | [14] 92.1% | [15] 64.9% | [16] 80.5% | [17] 81.5% | [18] 30.7% | [19] 19.9% | [20] 96.9%

COc1nc2c(c(=O)n1C)CN(c1ccccc1)C(=O)CN2C
inactive: [1] 66.3% [100 µM] | [2] 55.2% [100 µM] | [3] 74.3% [100 µM] | [4] 47.5% [100 µM] | [5] 60.4% [100 µM] | [6] 63.4% [100 µM] | [7] 50.7% [100 µM] | [8] 60.8% [100 µM] | [9] 73.6% [100 µM] | [10] 68% [100 µM] | [11] 52.7% [100 µM] | [12] 62.3% [100 µM] | [13] 45% [100 µM] | [14] 57.4% [100 µM] | [15] 62.6% [100 µM] | [16] 37.7% [100 µM] | [17] 48.4% [100 µM] | [18] 43.9% [100 µM] | [19] 70.3% [100 µM] | [20] 90.4% [100 µM]

CCN(CC)c1ccc(C(=O)c2ccc(N(CC)CC)cc2)cc1
inactive: [1] 20.2% | [2] 14.7% | [3] 67.2% | [4] 18.4% | [6] 45.6% | [7] 11% | [9] 76.2% | [11] 27.4% | [14] 38.7% | [15] 20.8% | [16] 26.4% | [17] 23.7% | [18] 37.6% | [19] 32.6% | [20] 51.3%
active: [5] -36.5% | [8] 0.464% | [10] 0.748% | [12] 4.92% | [13] -11.9%

O=C1Nc2ccccc2/C1=C/c1cn(C(=O)c2c(Cl)cccc2Cl)c2ccccc12
inactive: [1] 59.3% | [2] 45.7% | [3] 117% | [4] 55.1% | [6] 56.6% | [7] 44.5% | [8] 67.4% | [9] 79.2% | [10] 66.2% | [11] 31% | [12] 69.7% | [13] 54.7% | [14] 68.7% | [15] 35.8% | [16] 41.7% | [17] 63.1% | [18] 36.7% | [19] 48.4% | [20] 81.5%
active: [5] -4.11%

O=C(c1ccc(Nc2nccc(NCCCCNc3ccnc4cc(Cl)ccc34)n2)cc1)N1CCCCC1
active: [2] -25.3% | [3] -78.6% | [4] -9.32% | [7] 1.19% | [8] -73.7% | [9] -50.8% | [10] -69% | [12] -11.3% | [13] -23.5% | [15] -31.6% | [17] -92.3% | [18] -23% | [19] -83.2% | [20] -52.5%
inactive: [1] 51.6% | [5] 46.9% | [6] 34.2% | [11] 11.2% | [14] 24.7% | [16] 28.7%

O=[N+]([O-])c1ccc(Sc2cccc[n+]2[O-])c2nonc12
inactive: [1] 50% | [3] 100% | [4] 90.4% | [5] 54.5% | [6] 58.9% | [7] 89.9% | [8] 93.6% | [9] 91.5% | [10] 71.3% | [11] 73.1% | [12] 78.2% | [13] 80.7% | [14] 88.3% | [16] 41.8% | [17] 72.3% | [18] 50.6% | [20] 23.8%
active: [2] -21.7% | [15] 2.22% | [19] 2.14%

C(=N\Nc1ncc(-c2cc3cc4c(cc3o2)OCO4)s1)/c1ccco1
active: [8] 7% | [19] -48.8%
inactive: [1] 12.4% | [2] 21.7% | [3] 25% | [4] 42.4% | [5] 17.1% | [6] 39.2% | [7] 84.8% | [9] 80.1% | [10] 52.5% | [11] 18.4% | [12] 36.9% | [13] 51.2% | [14] 53.9% | [15] 37% | [16] 33.6% | [17] 87.4% | [18] 88.8% | [20] 81%

Cc1cc(N2CCCC2)nc(NCc2cc(Nc3ccnc4cc(Cl)ccc34)ccc2F)n1
active: [1] -65.9% | [2] -31.9% | [3] -66.9% | [4] -69.8% | [5] -64.9% | [6] -56.2% | [7] -87.5% | [8] -70.4% | [9] -64% | [10] -80.3% | [11] -74.3% | [12] -41.6% | [13] -90.7% | [14] 1.18% | [15] -89.7% | [16] -38.8% | [17] -98.6% | [18] -77.8% | [19] -92.9% | [20] -71.4%

Cc1ccc(/C=C/c2c(C(=O)/C=C/c3ccc(Cl)cc3)c(C)nc3ccccc23)cc1
inactive: [6] 38.1% | [13] 68.8% | [16] 11.6%
active: [1] -38.8% | [2] 5.31% | [3] -31.2% | [4] -24.2% | [5] -66.4% | [7] -29.3% | [8] -85.5% | [9] 8.99% | [10] -0.212% | [11] -39.9% | [12] 8.51% | [14] -21.4% | [15] -36.9% | [17] -40.6% | [18] -32.8% | [19] -91% | [20] -55%

c1cc2ccc3cc2cc1CNCCOCCNCc1ccc2ccc(cc2c1)CNCCOCCNC3
inactive: [7] 14.5% | [9] 25.5% | [10] 89.6% | [11] 96.7%
active: [1] -29.3% | [2] 6.81% | [3] -64.5% | [4] -53.8% | [5] -40.1% | [6] -55.5% | [8] -53.4% | [12] -34.3% | [13] -98.7% | [14] -21.8% | [15] -20.4% | [16] -38.1% | [17] 1.54% | [18] -52.8% | [19] -25.3% | [20] -8.69%

— PubChem BioAssay (NCI)
